# Laboratory results as given in the supplement of paper PMC12024424.
# Counter-ions that a name gives are not always drawn.
# System: Staphylococcus aureus Sa2 (MRSA, cystic fibrosis isolate)
# Assay: growth reduction vs untreated control (viable cell count); higher = stronger antibacterial activity; extreme values may be limits of the assay
# Details: 0.1 mM; 24 h
# Method: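 Single-dose screen of the MedChem Express Drug Repurposing Library (0.1 mM, 1% DMSO) against planktonic MRSA S. aureus Sa2 (CF isolate) in TSB in 96-well plates, 37 °C aerobic, 24 h. Assays were run in triplicate and repeated twice.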
row,SMILES,growth reduction [%]
1,Cc1c(Cl)cccc1Nc1ccccc1C(=O)O [Tolfenamic Acid],99
2,CC1(C)CCC(C)(C)c2cc(NC(=O)c3ccc(C(=O)O)cc3)ccc21 [Tamibarotene],100
3,N[C@@H](Cc1cc(I)c(Oc2cc(I)c(O)c(I)c2)c(I)c1)C(=O)O [L-Thyroxine (sodium salt pentahydrate)],100
4,CC(C)C[C@@H](C(=O)N[C@H](C(=O)OC1CCCC1)c1ccccc1)[C@H](O)C(=O)NO [Tosedostat],100
5,CCc1cc(F)c2nc(N3CCC(NC4CCOCC4)CC3)c(-c3nc(C)no3)c(C)c2c1,93
6,Cc1cc(CC(C)CC(C)(C)C)n(O)c(=O)c1 (stereo not given) [Piroctone olamine],100
7,CCN1CCN(c2ccc(Nc3cc(N(C)C(=O)Nc4c(Cl)c(OC)cc(OC)c4Cl)ncn3)cc2)CC1 [Infigratinib],100
8,O=C1[C@H](CC[C@H](O)c2ccc(F)cc2)[C@@H](c2ccc(O)cc2)N1c1ccc(F)cc1 [Ezetimibe],91
9,Cc1nc(Nc2ccc(F)cc2)nc(N2CCc3ccccc3C2C)c1C (stereo not given) [Revaprazan (hydrochloride)],100
10,O=C(c1ccc(F)c(F)c1Nc1ccc(I)cc1F)N1CC(O)([C@@H]2CCCCN2)C1 [Cobimetinib],100
11,Clc1ccccc1C(c1ccccc1)(c1ccccc1)n1ccnc1 [Clotrimazole],100
12,C=CCc1ccc(O)c(-c2cc(CC=C)ccc2O)c1 [Magnolol],100
13,Cc1ccc(C(=O)Nc2ccc(CN3CCN(C)CC3)c(C(F)(F)F)c2)cc1C#Cc1cnc2[nH]ncc2c1,100
14,Clc1ccc(C(Cn2ccnc2)OCc2ccc(Sc3ccccc3)cc2)c(Cl)c1 (stereo not given) [Fenticonazole (Nitrate)],100
15,C=CC(N)CCC(=O)O (stereo not given) [Vigabatrin (hydrochloride)],100
16,O=C(Nc1ccc([N+](=O)[O-])cc1Cl)c1cc(Cl)ccc1O [Niclosamide],100
17,c1ccc(-c2ccc(C(c3ccccc3)n3ccnc3)cc2)cc1 (stereo not given) [Bifonazole],100
18,N=C(N)c1ccc(OCCCCCOc2ccc(C(=N)N)cc2)cc1 [Pentamidine (isethionate)],100
19,Cc1cccc(/C=N/Nc2cc(N3CCOCC3)nc(OCCc3ccccn3)n2)c1 [Apilimod (mesylate)],93
20,C#C[C@]1(O)CC[C@H]2[C@@H]3CCc4cc(O)ccc4[C@H]3CC[C@@]21C [Ethynyl Estradiol],100

row,SMILES,growth reduction [%]
1,C=CC(=O)Nc1cc(Nc2nccc(-c3cn(C4CC4)c4ccccc34)n2)c(OC)cc1N(C)CCN(C)C [Almonertinib (hydrochloride)],100
2,O=C(NC[C@H]1CN(c2ccc(N3CCOCC3=O)cc2)C(=O)O1)c1ccc(Cl)s1 [Rivaroxaban],100
3,C[C@@H]1CCc2ncc(F)cc2[C@H]2CCCN2c2ccn3ncc(c3n2)C(=O)N1 [Selitrectinib],97
4,O=C(O)Cc1ccc(Cc2cc(-c3cccc(Cl)c3)nc(C(F)(F)F)c2)cc1,100
5,O=C(OCC(O)CO)c1ccccc1Nc1ccnc2cc(Cl)ccc12 (stereo not given) [Glafenine],100
6,Cc1cc(Nc2ncc(Cl)c(Nc3ccccc3S(=O)(=O)C(C)C)n2)c(OC(C)C)cc1C1CCNCC1 [Ceritinib],100
7,O=C(O)c1cc(F)c2nc(N3[C@@H]4CC[C@H]3C[C@@H](OCc3c(-c5ccccc5OC(F)(F)F)noc3C3CC3)C4)sc2c1 [Tropifexor],100
8,Cc1cc(SCc2sc(-c3ccc(C(F)(F)F)cc3)nc2C)ccc1OCC(=O)O,100
9,Cc1ccc(Sc2ccccc2N2CCNCC2)c(C)c1 [Vortioxetine (hydrobromide)],100
10,Cc1cc(-c2nc(CN3CCNCC3)no2)cc2c1C(=O)N(Cc1ccc(OC(F)(F)F)cc1)C2,100
11,CC/C(=C(\c1ccccc1)c1ccc(OCCN(C)C)cc1)c1ccccc1 [Tamoxifen (Citrate)],100
12,OCCN1CCN(CC/C=C2/c3ccccc3Sc3ccc(Cl)cc32)CC1 [Zuclopenthixol],100
13,CNCCC(Oc1ccc(C(F)(F)F)cc1)c1ccccc1 (stereo not given) [Fluoxetine (hydrochloride)],100
14,Cn1c(O)c(C2=c3ccccc3=NC2=O)c2ccccc21 [Meisoindigo],100
15,CC(C)(C)c1cc(-c2cc(-c3ccc(C(=O)O)cc3)ccc2OCCO)ccc1N1CCCC1 [Trifarotene],100
16,COc1cc([C@H]2C(C#N)=C(N)Oc3c2ccc(N)c3N)cc(Br)c1OC [Crolibulin],100
17,Cc1cccc(/C=N/Nc2cc(N3CCOCC3)nc(OCCc3ccccn3)n2)c1 [Apilimod],93
18,CC[C@H]1[C@@H](O)[C@@H]2[C@H](CC[C@]3(C)[C@@H]([C@H](C)CCC(=O)O)CC[C@@H]23)[C@@]2(C)CC[C@@H](O)C[C@@H]12 [Obeticholic acid],98
19,CC(=O)O[C@]1(C(C)=O)CC[C@H]2[C@@H]3C=C(C)C4=CC(=O)CC[C@]4(C)[C@H]3CC[C@@]21C [Megestrol acetate],91
20,CSc1ccc2c(c1)N(CCC1CCCCN1C)c1ccccc1S2 (stereo not given) [Thioridazine (hydrochloride)],100
